We go through 67 molecules from ChEMBL document CHEMBL3988442, “University of Dundee, Small-Polar-MMV Screening Library” (2021).

The campaign covered roughly 48,000 compounds. About 13,000 (27%) showed an effect of 50% or more. Some of the results follow.

This experiment has as its system Wolbachia pipientis. Nature of the experiment: Anti-Wolbachia Cell-Based Screen. It counts as functional. More on the design: scale not given: in the data most compounds retested in dose-response had high values. The note with it: 5 µM.
Consider `Cc1ccc(C2(C(=O)N3CCC(n4cc(C(C)O)nn4)CC3)CC2)cc1` (configuration not stated), for which the “Percent Effect” value is -9.43%.

Turning to `COc1ccccc1OCC(=O)NS(=O)(=O)c1ccc(F)cc1F`, the “Percent Effect” value worked out at -4.254%.

For `CCNC(c1ccc(C(C)C)cc1)c1cccnc1` (configuration not stated), the “Percent Effect” value came to 85.86%.

`CCCNC(=O)C(C)Nc1ccn(Cc2ccccn2)n1` (configuration not stated): the “Percent Effect” value stood at 6.912%.

In the case of `CC(C)(C)c1cc(C[C@H]2CNCC[C@H]2CC(=O)NC2CCCCC2)no1`, the “Percent Effect” value is reported as 10.2%.

As for `O=C(NCc1ccco1)[C@@]12CCO[C@@H]1CCN(c1ncccn1)C2.O=C(O)C(F)(F)F`, the “Percent Effect” value was -9.525%.

Take `CC(C)Cc1nc(CS(C)(=O)=O)n(-c2ccccn2)n1`: the “Percent Effect” value came to -36.43%.

For the molecule `CCC[C@@H]1CN(S(=O)(=O)c2ccc3[nH]c(=O)[nH]c3c2)C[C@H]1NC(C)=O`, the “Percent Effect” value was -12.43%.

Consider `O=S(=O)(C1CC1)N1Cc2nccn2CC(Cn2cncn2)C1` (configuration not stated), for which the “Percent Effect” value stood at 116.3%.

Regarding `COc1ccc(C(C)Nc2ncc(C(N)=O)cc2Cl)cc1F` (configuration not stated), the “Percent Effect” value is given as -11.64%.

Consider `CCCc1nc(CN2CCCC2Cn2cccn2)cs1` (configuration not stated), for which the “Percent Effect” value is -10.42%.

Regarding `CC(C)n1cnnc1CN1CCC2(CCCN(C3CCCCC3)C2=O)C1` (configuration not stated), the “Percent Effect” value is recorded as 113.2%.

As for `CN(C)CCN1CC(C(=O)NCc2cccc(-n3cccn3)c2)CC1=O` (configuration not stated), the “Percent Effect” value came to 7.096%.

For `COCCn1c(=O)n(Cc2cccc(F)c2F)c2cc(C(=O)O)ccc21`, the “Percent Effect” value is -6.581%.

Consider `O=C(O)Cn1nc(C2CC2)c2c(-c3cccs3)ccnc21`, for which the “Percent Effect” value is listed as 125.7%.

Consider `CN(CCO)CC1COCCN1C(=O)C1(c2cccs2)CCCC1.O=CO` (configuration not stated), for which the “Percent Effect” value came to 2.363%.

For the molecule `COCCN1CC(Nc2nc(C3CCCC3)nc3c2cnn3C)CC1=O` (configuration not stated), the “Percent Effect” value is reported as -0.7638%.

As to `Cc1ccc(C(=O)N(C)Cc2cc(Br)cs2)cn1`, the “Percent Effect” value is 108.4%.

In the case of `Cc1nc(N2CCCC2)nc(C)c1NS(=O)(=O)c1ccccc1F`, the “Percent Effect” value is recorded as -5.726%.

In the case of `Cc1cnc(CN(C)C2CCN(CC(=O)Nc3nncs3)C2)o1.O=C(O)C(F)(F)F` (configuration not stated), the “Percent Effect” value is listed as 3.209%.

Turning to `CSC(C)(C)CNC(=O)NCCC1CCN(C)CC1`, the “Percent Effect” value is 0.9558%.

Turning to `Nc1ccnc(N2CCCC(CCc3ccccc3)(C(=O)O)C2)n1` (configuration not stated), the “Percent Effect” value was determined as -8.777%.

`O=C(CCc1c(F)cccc1F)N1CCCCC1Cn1cccn1` (configuration not stated): the “Percent Effect” value came out at 126.8%.

As to `Cc1cc(C)n(Cc2cc(C(=O)N3CCCCC3c3nccs3)n[nH]2)n1` (configuration not stated), the “Percent Effect” value was 94.44%.

On to `CCc1nnc(CNC(=O)CCN2CCN(c3cccc(C)c3)CC2)s1`, for which the “Percent Effect” value is 7.202%.

Regarding `CNC(=O)COC1COC2(CCN(c3ccc(C#N)cc3)CC2)C1.O=C(O)C(F)(F)F` (configuration not stated), the “Percent Effect” value was 4.884%.

For `O=C(CC1CC1)N1CCC2(CC1)CN(c1cccnc1)C(=O)CO2.O=C(O)C(F)(F)F`, the “Percent Effect” value is 86.93%.

With `CCNC(=O)N1CC(c2nc(Cc3ccccc3)no2)C1`, the “Percent Effect” value is -5.949%.

Consider `Cc1cnn(C2CN(CC(O)c3ccc4c(c3)OCCO4)C2)c1` (configuration not stated), for which the “Percent Effect” value is -3.679%.

As to `COc1cc(CCC(=O)N2CCC(c3cc4ncccc4[nH]3)CC2)on1`, the “Percent Effect” value stood at 86.08%.

Turning to `O=C(CN1CCCCCC1=O)NC1CCc2nccn2C1` (configuration not stated), the “Percent Effect” value is 0.7111%.

In the case of `CC(c1nc(C2CC2)no1)N1CCN(Cc2cccc(C#N)c2)CC1` (configuration not stated), the “Percent Effect” value is -8.29%.

Regarding `Cc1ccc(CNC(=O)CC2C(=O)NCCN2Cc2ccccc2C)s1` (configuration not stated), the “Percent Effect” value is listed as 4.539%.

For `COc1cccc(OCC2CCCN(C(=O)c3cnn(C)c3)C2)c1` (configuration not stated), the “Percent Effect” value is recorded as -49.1%.

In the case of `CN(Cc1cn2c(n1)CN(C(=O)c1cccnc1)CC2)Cc1ccco1`, the “Percent Effect” value is given as -4.152%.

Turning to `O=C(NCc1csc2ccc(Cl)cc12)c1cc2n(n1)CCNC2`, the “Percent Effect” value is recorded as 87.95%.

`COc1ccnc(NCC2CN(C3CC3)CCO2)n1` (configuration not stated): the “Percent Effect” value is recorded as 0.4171%.

As to `COc1cc(N2CCC3(CC2)OCC(=O)NC3C)ncn1` (configuration not stated), the “Percent Effect” value is listed as 115.6%.

For the molecule `Cc1occc1C(=O)N1CCC2(CCCN(Cc3nccs3)C2)C1.O=C(O)C(F)(F)F` (configuration not stated), the “Percent Effect” value amounted to 1.287%.

As to `Cc1nccc(-c2ccccc2)c1C(=O)N1CCC2(CCCO2)CC1`, the “Percent Effect” value is recorded as -10.01%.

On to `Cc1noc(C)c1CN1CCc2ncc(CN3CCCC3)n2CC1.O=C(O)C(F)(F)F.O=C(O)C(F)(F)F`, for which the “Percent Effect” value was -7.49%.

Regarding `O=C(NCc1cc[nH]n1)NCC(c1ccccc1Cl)N1CCCC1` (configuration not stated), the “Percent Effect” value is listed as 3.552%.

For `Cn1cccc1C(=O)N1CCC2(CCCN(CC3CC3)C2=O)C1` (configuration not stated), the “Percent Effect” value is reported as 2.832%.

Turning to `CN(CC1=CCCN(Cc2cccc(C#N)c2)C1)C(=O)c1ccco1`, the “Percent Effect” value is 6.358%.

As for `CCOCC(=O)N1CCC(Cc2nnc(SC)n2C)CC1`, the “Percent Effect” value is recorded as 5.722%.

In the case of `Cc1occc1C(=O)N1C[C@@H]2[C@@H](C1)OCC(=O)N2Cc1cccnc1.O=C(O)C(F)(F)F`, the “Percent Effect” value is on record as -5.789%.

On to `Cl.c1cncc(CNCc2cccs2)c1`, for which the “Percent Effect” value stood at 109.5%.

For `CCc1ccc(C(COC)NC(=O)c2ccc(O)nc2)o1` (configuration not stated), the “Percent Effect” value came to -6.31%.

Turning to `COC(=O)c1ccc(OCC(=O)N(C)Cc2ccsc2)c(OC)c1`, the “Percent Effect” value was 0.9882%.

Consider `COCC1c2c(cnn2C)CCN1Cc1ccc(F)cc1.O=C(O)C(F)(F)F.O=C(O)C(F)(F)F` (configuration not stated), for which the “Percent Effect” value amounted to 5.645%.

Regarding `O=C(NCCCn1ccnc1)c1csc2c1CCCC2`, the “Percent Effect” value is recorded as 4.867%.

Consider `Cc1cc(NC(=O)NCC(C(C)C)N2CCOCC2)n(C)n1` (configuration not stated), for which the “Percent Effect” value was determined as 115.8%.

With `COc1ccc(CC(=O)N2CCCC2Cn2cccn2)cc1F` (configuration not stated), the “Percent Effect” value is listed as 2.407%.

In the case of `CCC1CCCCN1S(=O)(=O)c1c(N)noc1C` (configuration not stated), the “Percent Effect” value turned out to be 0.4068%.

As to `COCCN1CCC2(CC1)CC(N1CCOCC1)c1ccc(C)cc12.O=C(O)C(F)(F)F.O=C(O)C(F)(F)F` (configuration not stated), the “Percent Effect” value came to -12.46%.

In the case of `CCOc1ccccc1N(C)C(=O)c1cscn1`, the “Percent Effect” value was determined as 11.28%.

Consider `CCS(=O)(=O)N1CCC2(CC1)c1ncc(-c3cccnc3)n1CCN2C`, for which the “Percent Effect” value is recorded as 107%.

For `COc1ccc(-c2noc(Cn3cc(C)cn3)n2)c(OC)c1OC`, the “Percent Effect” value is recorded as -1.893%.

For `NC(=O)CN(Cc1cccc(Oc2ccccc2)c1)C(=O)C1CC1`, the “Percent Effect” value is 0.4693%.

Take `Fc1ccc(CN2CCC(F)(F)C3(CCN(c4cnccn4)C3)C2)cc1.O=C(O)C(F)(F)F.O=C(O)C(F)(F)F` (configuration not stated): the “Percent Effect” value was determined as 95.57%.

In the case of `CC(=O)N1CCC2(CC1)C(=O)N(c1cccnc1)c1ccc(F)cc12`, the “Percent Effect” value turned out to be -4.26%.

As to `Cc1cc(C(=O)N2CCC3(C2)CN(c2cccnc2)C(=O)CN3C)[nH]n1.O=C(O)C(F)(F)F.O=C(O)C(F)(F)F` (configuration not stated), the “Percent Effect” value is recorded as 112%.

`CCOC(C)C(=O)NCc1cccc(CN2CCCCCC2)c1` (configuration not stated): the “Percent Effect” value is given as 0.5451%.

In the case of `COc1ccc2c3c1CN(S(C)(=O)=O)CC3=CC(C)(C)CO2`, the “Percent Effect” value was found to be 106.6%.

`NC(=O)N1CCCN(C2CCCCc3ccccc32)CC1` (configuration not stated): the “Percent Effect” value is recorded as -4.011%.

With `CCC(C)S(=O)(=O)N1CCc2nc(C3CCNCC3)ncc2C1.Cl` (configuration not stated), the “Percent Effect” value turned out to be 105.9%.

As to `CCCc1nc(C)cc(NCc2ccc(S(N)(=O)=O)cc2)n1`, the “Percent Effect” value is 98.3%.
